Experimental findings from PubChem BioAssay (NCATS) are described below.

Molecules are shown by their SMILES. Inconclusive results are not listed. Where a call stands in place of a potency, no number is given. Calls of active or inactive are those of the source. The call rests on the fitted dose curve; in most records, active means well fitted cell-killing curve with a large enough effect; inconclusive means small, poorly fitted or top-dose-only effect, or effect the other way; inactive means flat fitted curve, though single readings scatter.
Potency means the concentration at half of the fitted maximal effect.

The test system of one test is OV90. The test is described as follows: Primary qHTS to identify gynecologic anti-cancer compounds using libraries of approved drugs and bioactive compounds (AID 1345084). Further: nearly all actives have a fitted effect of over 55% in size. The conditions noted are these: Gynecologic cancer cell panel viability, ATPlite luminescence, 48 h; series mostly up to 57.5 µM. In short, it runs like this:
(§1)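 In this quantitative HTS, cell killing is estimated from loss of ATP-dependent luciferase light. Cells see five compound concentrations over a 48 h exposure.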
A general note: qHTS replaces the single test concentration by a dilution series.
As to `CCC(C)C(C)(COC(N)=O)COC(N)=O` (stereo not drawn), the Potency entry is “inactive”.
As to `CN1CCC(O)(c2ccc(F)cc2)C(C(=O)c2ccc(F)cc2)C1` (stereo not drawn), the Potency result was “inactive”.
For the compound `CCC1(c2ccc(N)cc2)CCC(=O)NC1=O` (stereo not drawn), the Potency result was “inactive”.
Take `C[C@]12Cc3cn[nH]c3C[C@@H]1CC[C@@H]1[C@@H]2CC[C@@]2(C)[C@H]1CC[C@]2(C)O`: the Potency entry is “inactive”.
The same measure, in the same setting: as for `[N-]=[N+]=CC(=O)OC[C@H](N)C(=O)O`, the entry is “inactive”.
Consider `COc1cc(CCN)cc(OC)c1OC`, for which the Potency result was “inactive”.
Still for that read-out and setting: the entry for `CCC(CC)(CNC(=O)CCCO)c1cccc(OC)c1` is “inactive”.
The same measure, in the same setting: the entry for `C=C(C)[C@H]1CN[C@H](C(=O)O)[C@H]1CC(=O)O` is “inactive”; for `C[C@]12CC[C@H]3[C@@H](CCC4=CC(=O)CC[C@@H]43)[C@@H]1CC[C@@H]2OC(=O)CCC1CCCCC1` it is “inactive”.
Still for that read-out and setting: the entry for `Nc1nc(N)nc(NC2CC2)n1` is “inactive”.
`O=C1OC(CCN2CCCCC2)OC1(c1ccccc1)c1ccccc1` (stereo not drawn): the Potency entry was “inactive”.
Still for that read-out and setting: the entry for `O=C1CN=C(c2ccccc2)c2cc([N+](=O)[O-])ccc2N1` is “inactive”.
On the same count and under the same terms, as for `CN1CC[C@]23c4c5ccc(O)c4O[C@H]2[C@@H](O)C=C[C@H]3[C@H]1C5`, the entry is “inactive”; as for `CN1C(=O)COc2c(C(=O)NC3CN4CCC3CC4)cc(Cl)cc21` (stereo not drawn), “inactive”; as for `CC(C)(N)Cc1ccccc1Cl`, “inactive”.
For the compound `CC(Cc1ccccc1)N(C)Cc1ccco1` (stereo not drawn), the Potency entry is “inactive”.
The same measure, in the same setting: the entry for `Clc1cccc(SC2CCNCC2)n1` is “inactive”.
Same read-out and setting: as for `C=CCC1(C(C)CC)C(=O)NC(=O)NC1=O` (stereo not drawn), the entry is “inactive”.
Still for that read-out and setting: as for `CCN[C@@H](C)Cc1ccccc1`, the entry is “inactive”.
As to `Clc1ccccc1N1CCNCC1`, the Potency entry is “inactive”.
On the same count and under the same terms, as for `O=C(O)CCCc1ccc(N(CCCl)CCCl)cc1`, the entry is “inactive”; as for `C[C@]12CC[C@H]3[C@@H](CC[C@@]45O[C@H]4C(O)=C(C#N)C[C@]35C)[C@H]1CC[C@H]2O`, “inactive”; as for `O=c1[nH]c2ccccc2n1C1CCNCC1`, “inactive”.
Same read-out and setting: the entry for `C=CCN1C[C@H](C)N([C@H](c2ccc(C(=O)N(CC)CC)cc2)c2cccc(OC)c2)C[C@H]1C` is “inactive”.
With `c1ccc(N2CCNCC2)cc1`, the Potency result was “inactive”.
Still for that read-out and setting: as for `CCCOC(=O)c1cncn1C(C)c1ccccc1` (stereo not drawn), the entry is “inactive”; as for `C[C@]12CC[C@H]3[C@@H](CCC4=CC(=O)CC[C@@H]43)[C@@H]1CC[C@@H]2OC(=O)CCc1ccco1`, “inactive”.
On the same count and under the same terms, as for `CC(Cc1ccccc1)NCCn1cnc2c1c(=O)n(C)c(=O)n2C` (stereo not drawn), the entry is “inactive”.
Same read-out and setting: the entry for `C#CC(O)(C=CCl)CC` (stereo not drawn) is “inactive”.
On to `CCc1cc2c(s1)-n1c(C)nnc1CN=C2c1ccccc1Cl`, for which the Potency entry is “inactive”.
Same read-out and setting: as for `CC[N+]1(CC)CCC(OC(=O)C(O)(c2ccccc2)c2ccccc2)C1` (stereo not drawn), the entry is “inactive”; as for `CC(=O)C1CCOC1=O` (stereo not drawn), “inactive”; as for `ClCCN1CCCC1`, “inactive”.
The same measure, in the same setting: as for `COc1c2c(cc3c1OCO3)CCN(C)C2`, the entry is “inactive”.

The test system of another test is PA-1. Described as above. The following applies: Gynecologic cancer cell panel viability, ATPlite luminescence, 48 h; series mostly up to 57.5 µM. The essentials: as §1
In general terms: ATP-based viability assays read luminescence as a measure of living cells.
On to `CCC(C)C(C)(COC(N)=O)COC(N)=O` (stereo not drawn), for which the Potency result is “inactive”.
Same read-out and setting: as for `CN1CCC(O)(c2ccc(F)cc2)C(C(=O)c2ccc(F)cc2)C1` (stereo not drawn), the entry is “inactive”; as for `CCC1(c2ccc(N)cc2)CCC(=O)NC1=O` (stereo not drawn), “inactive”.
Still for that read-out and setting: the entry for `C[C@]12Cc3cn[nH]c3C[C@@H]1CC[C@@H]1[C@@H]2CC[C@@]2(C)[C@H]1CC[C@]2(C)O` is “inactive”; for `[N-]=[N+]=CC(=O)OC[C@H](N)C(=O)O` it is “inactive”; for `COc1cc(CCN)cc(OC)c1OC` it is “inactive”.
Same read-out and setting: as for `CCC(CC)(CNC(=O)CCCO)c1cccc(OC)c1`, the entry is “inactive”.
As for `C=C(C)[C@H]1CN[C@H](C(=O)O)[C@H]1CC(=O)O`, the Potency result was “inactive”.
The same measure, in the same setting: the entry for `C[C@]12CC[C@H]3[C@@H](CCC4=CC(=O)CC[C@@H]43)[C@@H]1CC[C@@H]2OC(=O)CCC1CCCCC1` is “inactive”.
With `Nc1nc(N)nc(NC2CC2)n1`, the Potency entry is “inactive”.
On the same count and under the same terms, as for `O=C1OC(CCN2CCCCC2)OC1(c1ccccc1)c1ccccc1` (stereo not drawn), the entry is “inactive”.
Still for that read-out and setting: the entry for `O=C1CN=C(c2ccccc2)c2cc([N+](=O)[O-])ccc2N1` is “inactive”; for `CN1CC[C@]23c4c5ccc(O)c4O[C@H]2[C@@H](O)C=C[C@H]3[C@H]1C5` it is “inactive”; for `CN1C(=O)COc2c(C(=O)NC3CN4CCC3CC4)cc(Cl)cc21` (stereo not drawn) it is “inactive”.
Regarding `CC(C)(N)Cc1ccccc1Cl`, the Potency result was “inactive”.
As to `CC(Cc1ccccc1)N(C)Cc1ccco1` (stereo not drawn), the Potency result was “inactive”.
On the same count and under the same terms, as for `Clc1cccc(SC2CCNCC2)n1`, the entry is “inactive”; as for `C=CCC1(C(C)CC)C(=O)NC(=O)NC1=O` (stereo not drawn), “inactive”.
Still for that read-out and setting: the entry for `CCN[C@@H](C)Cc1ccccc1` is “inactive”; for `Clc1ccccc1N1CCNCC1` it is “inactive”.
On the same count and under the same terms, as for `O=C(O)CCCc1ccc(N(CCCl)CCCl)cc1`, the entry is “inactive”; as for `C[C@]12CC[C@H]3[C@@H](CC[C@@]45O[C@H]4C(O)=C(C#N)C[C@]35C)[C@H]1CC[C@H]2O`, “inactive”.
With `O=c1[nH]c2ccccc2n1C1CCNCC1`, the Potency result was “inactive”.
Same read-out and setting: the entry for `C=CCN1C[C@H](C)N([C@H](c2ccc(C(=O)N(CC)CC)cc2)c2cccc(OC)c2)C[C@H]1C` is “inactive”.
For the compound `c1ccc(N2CCNCC2)cc1`, the Potency result was “inactive”.
The same measure, in the same setting: as for `CCCOC(=O)c1cncn1C(C)c1ccccc1` (stereo not drawn), the entry is “inactive”.
For `C[C@]12CC[C@H]3[C@@H](CCC4=CC(=O)CC[C@@H]43)[C@@H]1CC[C@@H]2OC(=O)CCc1ccco1`, the Potency was 25.1 µM (active).
On the same count and under the same terms, the entry for `CC(Cc1ccccc1)NCCn1cnc2c1c(=O)n(C)c(=O)n2C` (stereo not drawn) is “inactive”; for `C#CC(O)(C=CCl)CC` (stereo not drawn) it is “inactive”.
In the case of `CCc1cc2c(s1)-n1c(C)nnc1CN=C2c1ccccc1Cl`, the Potency entry is “inactive”.
The same measure, in the same setting: as for `CC[N+]1(CC)CCC(OC(=O)C(O)(c2ccccc2)c2ccccc2)C1` (stereo not drawn), the entry is “inactive”.
For the compound `CC(=O)C1CCOC1=O` (stereo not drawn), the Potency entry is “inactive”.
The same measure, in the same setting: as for `ClCCN1CCCC1`, the entry is “inactive”; as for `COc1c2c(cc3c1OCO3)CCN(C)C2`, “inactive”.
